# PubChem BioAssay (NCI)
# Where “and” joins values, the source holds several entries; their conditions need not be identical. Equal values may be shown once. This is part of a sample that, as a whole, favours compounds with a hit. Of some 83,000 tested, about 20% had one in any assay.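 Single-dose data. Exposure time 48 hours. Values below 10 considered active.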 Some compounds were tested as several samples or in several runs, with calls that do not always agree. Calls of active or inactive are those of the source.
# Columns and labels:
# Test in all cases: NCI-60 one-dose screen, 48 h (100 = growth as untreated, 0 = no growth, -100 = all killed)
# Conditions in all cases: 10 µM
# NCI-H23 lung = system: NCI-H23 lung
# NCI-H226 lung = system: NCI-H226 lung
# NCI-H322M lung = system: NCI-H322M lung
# HOP-62 NSCLC = system: HOP-62 NSCLC
# NCI-H460 lung = system: NCI-H460 lung
# HOP-92 NSCLC = system: HOP-92 NSCLC
# NCI-H522 lung = system: NCI-H522 lung
# A549/ATCC NSCLC = system: A549/ATCC NSCLC
# 786-0 renal = system: 786-0 renal
# COLO 205 colon = system: COLO 205 colon
# DU-145 prostate = system: DU-145 prostate
# K-562 leukemia = system: K-562 leukemia
# MALME-3M melanoma = system: MALME-3M melanoma
# MDA-MB-231 breast = system: MDA-MB-231 breast
# RXF 393 renal = system: RXF 393 renal
# SF-268 CNS = system: SF-268 CNS
# SF-295 CNS = system: SF-295 CNS
# SF-539 CNS = system: SF-539 CNS
# UACC-257 melanoma = system: UACC-257 melanoma
# M14 melanoma = system: M14 melanoma
Structure (SMILES),growth (NCI-H23 lung),growth (NCI-H226 lung),growth (NCI-H322M lung),growth (HOP-62 NSCLC),growth (NCI-H460 lung),growth (HOP-92 NSCLC),growth (NCI-H522 lung),growth (A549/ATCC NSCLC),growth (786-0 renal),growth (COLO 205 colon),growth (DU-145 prostate),growth (K-562 leukemia),growth (MALME-3M melanoma),growth (MDA-MB-231 breast),growth (RXF 393 renal),growth (SF-268 CNS),growth (SF-295 CNS),growth (SF-539 CNS),growth (UACC-257 melanoma),growth (M14 melanoma)
CN(C)CCOC1(Cc2ccc(Cl)cc2Cl)CCC(C(C)(C)C)CC1 (stereo not drawn),33.4% (inactive) and 36.7% (inactive),53% (inactive) and 33.9% (inactive),70% (inactive) and 76.3% (inactive),39.8% (inactive) and 42.1% (inactive),-65.8% (active) and -61.2% (active),47.9% (inactive) and 43% (inactive),9.54% (active) and 48.6% (inactive),38.9% (inactive) and 21.1% (inactive),51.2% (inactive) and 24.3% (inactive),-89.2% (active) and -87.9% (active),22.7% (inactive) and 7.69% (active),-37.2% (active) and -48.5% (active),-48.2% (active) and -65.3% (active),7.18% (active) and -26.3% (active),30.2% (inactive) and -32.5% (active),46.1% (inactive) and 34.9% (inactive),-44% (active) and -69.9% (active),39.7% (inactive) and 46.6% (inactive),-33.6% (active) and 2.54% (active),-34.4% (active) and -59.1% (active)
O=[N+]([O-])c1cc[n+]([O-])cc1,100% (inactive),105% (inactive),133% (inactive),131% (inactive),103% (inactive),116% (inactive),83.1% (inactive),101% (inactive),106% (inactive),117% (inactive),120% (inactive),117% (inactive),101% (inactive),95.9% (inactive),114% (inactive),107% (inactive),101% (inactive),122% (inactive),76.5% (inactive),113% (inactive)
COc1ccc(C(=O)C(CN(C)C)CN(C)C)cc1,96.1% (inactive),113% (inactive),98% (inactive),97.9% (inactive),102% (inactive),44% (inactive),-54.1% (active),118% (inactive),87.8% (inactive),-75.3% (active),56.9% (inactive),-19.4% (active),-70.7% (active),104% (inactive),63.9% (inactive),96.5% (inactive),102% (inactive),96.3% (inactive),73.1% (inactive),52% (inactive)
C#CCN(Cc1ccc2nc(N)[nH]c(=O)c2c1)c1ccc(C(=O)NC(CCC(=O)O)C(=O)O)cc1 (stereo not drawn),99.2% (inactive),80.8% (inactive),90.3% (inactive),82.3% (inactive),80.1% (inactive),86.9% (inactive),80.2% (inactive),95% (inactive),12% (inactive),67.4% (inactive),48.6% (inactive),58.9% (inactive),86.8% (inactive),,72.9% (inactive),70.4% (inactive),99.5% (inactive),0.195% (active),92.1% (inactive),44.7% (inactive)
Cc1cc(N(CCOS(C)(=O)=O)CCOS(C)(=O)=O)ccc1C=Nc1ccc(-c2nc(Cc3ccccc3)sc2C)cc1,31% (inactive),61.6% (inactive),-18.9% (active),36% (inactive),-38.3% (active),,-91.3% (active),34.8% (inactive),13.8% (inactive),-71.3% (active),11.8% (inactive),21.7% (inactive),58% (inactive),77.2% (inactive),45.9% (inactive),39.4% (inactive),12.6% (inactive),15% (inactive),6.01% (active),25.8% (inactive)
C=C1C(=O)OC2CC1C(OC(C)=O)C/C(C)=C/CC/C(C)=C\CCC2(C)O (stereo not drawn),11.1% (inactive),15.9% (inactive),67.3% (inactive),106% (inactive),21.7% (inactive),-28.6% (active),-83.9% (active),64.1% (inactive),38.9% (inactive),0.7% (active),-5% (active),-40% (active),18.6% (inactive),20.3% (inactive),13.1% (inactive),27.1% (inactive),106% (inactive),11.2% (inactive),58.2% (inactive),16.4% (inactive)
CC1=CC(=C(c2ccc(N)cc2)c2ccc(N)cc2)C=CC1=N,29.7% (inactive) and 44.7% (inactive),17% (inactive) and 51.4% (inactive),26.3% (inactive) and 38.5% (inactive),31.4% (inactive) and 20.6% (inactive),6.34% (active),2.19% (active) and 63% (inactive),-8.93% (active) and 60.9% (inactive),14.1% (inactive) and 16.9% (inactive),23.5% (inactive) and 42.8% (inactive),-8.22% (active) and -56.6% (active),18.6% (inactive) and 38.3% (inactive),21.1% (inactive) and 24.5% (inactive),0.759% (active) and 56.2% (inactive),6.87% (active) and 21.8% (inactive),-12.8% (active) and 62.6% (inactive),26.1% (inactive) and 29% (inactive),-7.28% (active),8.88% (active) and 16.1% (inactive),-6.06% (active) and 8.33% (active),27.4% (inactive)
Cc1ccc(Sc2ccccc2N)cc1,72.3% (inactive),106% (inactive),105% (inactive),100% (inactive),41.3% (inactive),101% (inactive),71.4% (inactive),96% (inactive),108% (inactive),96.8% (inactive),6.34% (active),108% (inactive),116% (inactive),102% (inactive),67.4% (inactive),98.1% (inactive),88.8% (inactive),114% (inactive),98.5% (inactive),99.5% (inactive)
